From PubChem
FMDV FLuc = FMDV antiviral activity by firefly signal; AID 1745856; Potency, µM (titrated, usually from 57.5 µM), inactives show top-dose activity change, negative = inhibition, most hits filed as inhibitors; hit rate 0.23% among 120,000; FMDV antiviral cell assay, firefly luciferase signal; further: nearly all actives have a fitted effect of over 60% in size
FMDV Renilla = antivirals against foot and mouth disease virus replicon. AID 1745857. hit rate 0.32% among 120,000. Potency, µM (titrated, usually from 57.5 µM), for the others: at the highest dose activity change, negative = inhibition, actives largely listed as inhibitors. FMDV replicon cells, Renilla luciferase signal; further: nearly all actives have a fitted effect of over 55% in size
Numbers without * were called inactive; ? = inconclusive; [ ] = another dose, or the depositor's remark. In the library only some 0.4% were active in any assay of this set; here they are far more common. The call rests on the fitted dose curve. On the % scale 0 is the no-effect control and ±100 the full control effect; potency means the concentration at half of the fitted maximal effect.

SMILES | FMDV FLuc | FMDV Renilla
O=C1CC(c2ccccc2O)Cc2nc(N3CCN(c4ccccc4F)CC3)ncc21 (stereo unspecified) | ? | 11.2µM*
Cn1c(=O)c2c(ncn2CCC(=O)Nc2ccc(Cl)cc2F)n(C)c1=O | 6.0% | -1.5%
CC(=O)c1ccc(Oc2nc(C)nc3c2oc2ccccc23)cc1 | ? | 2.82µM*
Cc1cccc(N2CCN(C(=O)CCCCn3c(=O)[nH]c4ccsc4c3=O)CC2)c1C | 14.1µM* | -27.9%
N#Cc1nc(-c2ccco2)oc1N1CCN(C(=O)CNC(c2ccccc2)c2ccccc2)CC1 | ? | 10µM*
Cn1c(=O)c2c(nc(NCCO)n2Cc2ccc(F)cc2)n(C)c1=O | 10µM* | 7.94µM*
CCOc1ccccc1NC(=O)c1cc(-c2ccco2)nc2ccccc12 | 23.1% | 26.2%
CCN1/C(=C/C=C/c2sc3ccccc3[n+]2CC)Sc2ccccc21 | 3.16µM* | ?
COc1cccc(C(=O)N2CCC(c3nc4ccccc4s3)CC2)c1 | -8.5% | -3.9%
CCn1c2c(c(=O)n3ncc(C(=O)Nc4cc(Cl)ccc4OC)c13)CN(Cc1ccc(OC)cc1)CC2 | -20.8% | 11.1%
Nc1nccnc1C(=O)NCc1cccnc1Oc1cccc(F)c1 | 5.0% | 8.0%
CCC1CN(C(=O)N2CCC(C(=O)N3CCN(c4cc(C)ccc4C)CC3)CC2)c2ccccc2O1 (stereo unspecified) | 20µM* | ?
CCOc1ccc(OC(=O)c2c(-c3ccccc3Cl)noc2C)cc1 | 28.2µM* | ?
O=C1CCC2(C(=O)NCc3ccccc3)SCCN12 (stereo unspecified) | -9.9% | -10.9%
Cc1cccc(NC(=O)COC(=O)c2cc(C)nc3ccccc23)c1 | -8.8% | -12.9%
O=C(Nc1ccc(C23CC4CC(CC(C4)C2)C3)cc1)c1ccccc1Cl | -9.6% | 7.5%
O=[N+]([O-])c1cccc(CON=C2CCC3(CC2)OCCO3)c1 | 2µM* | -7.5%
C(=Nc1ccccc1)c1ccc(-c2cccs2)s1 | ? | 8.91µM*
Clc1ccc(-c2ccc(CNCC3CCNCC3)o2)c(Cl)c1 | ? | 28.2µM*
CC(C)c1ccc(NC(=O)c2ccc3c(c2)CCN3S(=O)(=O)c2ccccc2)cc1 | -16.4% | 17.0%
CCc1ccc(-n2cccc2)cc1 | -2.3% | -0.3%
CN(C)S(=O)(=O)c1ccc(C(=O)OCc2csc(-c3ccccc3)n2)cc1 | 16.5% | 0.1%
CCCCC(=O)N1CCN(CCNc2cc(=O)oc3ccccc23)CC1 | 1.6% | -13.1%
O=C(CSc1ncnc2sc3c(c12)CCC3)Nc1ncc(C(F)(F)F)cc1Cl | 4.7% | -6.0%
C=C(COC(C)=O)C1Cc2c(ccc3c2OC2COc4cc(OC)c(OC)cc4C2C3=O)O1 (stereo unspecified) | ? | 0.199µM*
SMILES | FMDV FLuc | FMDV Renilla
O=C(OCCOc1ccc(Br)cc1)c1cccc([N+](=O)[O-])c1 | 0.0% | 2.6%
COc1cc(CNCc2ccco2)ccc1OCc1ccccc1C | 0.0% | 1.8%
CCc1c(C)nc2nncn2c1NCc1ccc(OC)cc1 | -11.9% | -28.5%
CCCCc1nn2c(=O)cc(COC(=O)CNC(=O)c3cccc(C)c3)nc2s1 | 2.5% | -2.5%
CCN(CC)CC#CC(OC)(c1ccccc1)C1CCCC1 (stereo unspecified) | -0.1% | -3.3%
Cc1ccc2c(CSc3nnnn3-c3ccccc3)cc(=O)oc2c1C | -1.5% | 0.0%
COc1ccc(C(=O)Nc2nc3c(s2)CCCC3)cc1Cl | 47.2% | ?
CC(c1ccccc1)N(C)C(=O)CSc1nc2ccccc2o1 (stereo unspecified) | 68.9% | 46.7%
Cc1ccc(C(=O)/C=C\N(C)C)cc1 | 20.1% | 12.2%
Cc1ccc(CCNC(=O)C(C)n2nc(C)c3c(C)n(-c4ccc(C)cc4)nc3c2=O)cc1 (stereo unspecified) | ? | 12.6µM*
CCC(C)c1ccc(-c2csc(NC(=O)c3cnc4c(c3)c(=O)n(C)c(=O)n4C)n2)cc1 (stereo unspecified) | 119.2% | -7.7%
Cc1cc(C)cc(NC(=O)Cn2c(=O)oc3cc(S(=O)(=O)N4CCCC4)ccc32)c1 | 0.0% | -1.3%
O=S(=O)(/C(=C/c1ccc2ccccc2c1)c1nc2ccccc2[nH]1)c1ccccc1 | 35.5µM* | 15.8µM*
CCS(=O)(=O)N1CCc2cc(C(=O)Nc3cccc(C(C)=O)c3)ccc21 | 60.9% | 9.5%
CC(OC(=O)c1ccc2c(c1)NC(=O)CS2)C(=O)c1ccccc1 (stereo unspecified) | 84.1% | 14.1%
Cc1nsc(N)c1C(=O)OCc1csc(-c2ccccc2)n1 | -13.3% | 1.78µM*
C(#CCN1CCN(CC#CCOCCOCc2ccccc2)CC1)COCCOCc1ccccc1 | 4.47µM* | 5.01µM*
CCOC(=O)c1sc(N)c(C#N)c1COC(=O)C1CCC1 | 11.3% | 4.9%
COc1cccc(/C=C(\C#N)c2nc3ccccc3o2)c1 | 89.1% | 146.3%
CCCNc1ncnc2onc(-c3ccc(C)cc3)c12 | 8.4% | 15.4%
CC(C)c1ccc(C(=O)Cn2cnc3c2c(=O)n(C)c(=O)n3C)c(C(C)C)c1 | 10µM* | 10µM*
CCOC(=O)CCc1c(C)c2ccc(OCC(=O)C(C)(C)C)c(C)c2oc1=O | 2.82µM* | 17.8%
COc1ccc(OC)c(/C=N/O)c1 | 3.5% | 4.0%
COc1ccc(C)cc1NC(=O)Cn1c(=O)oc2cc(S(=O)(=O)N3CCCCC3)ccc21 | 11.4% | 12.8%
O=Cc1cc(Cl)c(O)c(Br)c1 | 5.0% | -5.7%
SMILES | FMDV FLuc | FMDV Renilla
O=C(C1CCC(CNS(=O)(=O)c2ccc(Br)s2)CC1)N1CCN(c2ccc(F)cc2)CC1 (stereo unspecified) | ? | 6.31µM*
COc1ccc(OC)c(NC(=O)c2ccc(-c3nc(COc4ccccc4)c(C)o3)cc2)c1 | 0.0% | 16.9%
CC(=O)N1CCN(Cc2csc(-c3ccc(C(F)(F)F)cc3)n2)CC1 | 20µM* | 12.6µM*
Cc1ccc(-c2cc(C(=O)O)c3ccccc3n2)cc1 | 146.4% | 1.0%
CCC1CN(C(=O)N2CCC(C(=O)NCc3ccccc3C)CC2)c2ccccc2O1 (stereo unspecified) | -13.7% | 17.3%
COc1cn(CC(=O)Nc2ccc(C)cc2)c(CN2CCN(C(C)=O)CC2)cc1=O | 5.0% | 33.3%
Cc1cccc(-n2nnnc2Sc2nnnn2-c2ccccc2)c1C | -26.8% | ?
CC(C)NC(=O)CN(C)Cc1cccc2cccnc12 | 0.0% | -6.6%
O=C(C1CCC(CNS(=O)(=O)c2ccc(Br)s2)CC1)N1CCN(c2ccccc2Cl)CC1 (stereo unspecified) | -5.9% | -1.3%
O=C(NC1CCCCCC1)C1CCC(Cn2cnnn2)CC1 (stereo unspecified) | 13.9% | -10.1%
Cc1ccc(S(=O)(=O)N2CCN(C(=O)c3cc4cc(C)ccc4nc3C)CC2)cc1 | 13.7% | 2.6%
COc1ccc(NC(=O)C(C)Oc2cc(C)cc(C)c2)c2cccnc12 (stereo unspecified) | ? | 28.2µM*
O=C(CCc1nc2ccccc2n1-c1ccccc1)NCc1ccccc1F | -6.3% | 8.8%
CC(=O)Nc1ccc(NC(=O)C(C)OC(=O)c2ccc3c(c2)NC(=O)CS3)cc1 (stereo unspecified) | 3.3% | -9.7%[1.06 µM]
CC(C)n1nc(C(=O)Nc2cccc(C(F)(F)F)c2)c2ccccc2c1=O | 11.3% | 4.8%
Cn1c(=O)c2c(nc(NCCc3ccc(F)cc3)n2Cc2ccc(F)cc2)n(C)c1=O | -0.8% | -9.2%
